Measured values taken from PubChem BioAssay AID1159580 (chemical genetic matrix, 2015).
“And” between values parts separate entries of the source, which are not always exact repeats. Equal values may be shown once. In all, about 5,500 compounds went through this assay and about 2,000 (36%) were called active. Roughly 18% stayed inconclusive and do not appear here. No stated cut-off is given here; in the data, active means normalized growth mostly below about 0.91 (no sharp cut-off); inconclusive means no clear call, values can overlap the other calls; inactive means mostly above about 0.92. This is one part of the list.

Assay: chemical genetic growth profiling, strain panel (AID 1159580);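 further: tested at 20 µM; growth read once vehicle control cultures reached saturation at 30 °C; 1 = growth at the plate median or of vehicle wells; lower values mean less growth of the strain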
Conditions: S. cerevisiae deletion strains, growth OD

Measured: normalized growth

CC(=O)CC(c1ccccc1)c1c(O)c2ccccc2oc1=O (configuration not stated)
inactive: locus YAL013W, strain DEP1, hits give low values 1.01 | locus YAL021C, strain ccr4, hits give low values 1.01 | locus YAL026C, strain drs2, hits give low values 0.991 | locus YAL030W, strain snc1, hits give low values 0.991 | locus YBL061C, strain skt5, hits give low values 0.998 | locus YBR009C, strain hhf1, hits give low values 1 | locus YBR021W, strain FUR4, hits give low values 0.996 | locus YBR023C, strain chs3, hits give low values 0.996 | locus YBR171W, strain sec66, hits give low values 0.991 | locus YBR229C, strain ROT2, hits give low values 1 | locus YBR231C, strain swc5, hits give low values 1 | locus YBR279W, strain paf1, hits give low values 0.993 | locus YCL011C, strain gbp2, hits give low values 0.999 | locus YCL016C, strain dcc1, hits give low values 0.994 | locus YCL029C, strain bik1, hits give low values 1.03 | locus YCL061C, strain MRC1, hits give low values 1 | locus YCL069W, strain vba3, hits give low values 1 | locus YCR088W, strain abp1, hits give low values 1 | locus YDL005C, strain med2, hits give low values 0.999 | locus YDL035C, strain GPR1, hits give low values 1.02 | locus YDL040C, strain nat1, hits give low values 0.994 | locus YDL074C, strain BRE1, hits give low values 1.02 | locus YDL101C, strain DUN1, hits give low values 1.02 | locus YDL134C, strain PPH21, hits give low values 1.01 | locus YDL185W, strain tfp1, hits give low values 1.01 | locus YDL192W, strain arf1, hits give low values 1.02 | locus YDR001C, strain nth1, hits give low values 0.993 | locus YDR069C, strain doa4, hits give low values 1 | locus YDR101C, strain arx1, hits give low values 1.02 | locus YDR137W, strain rgp1, hits give low values 0.867 | locus YDR150W, strain NUM1, hits give low values 1.01 | locus YDR159W, strain sac3, hits give low values 1.02 | locus YDR162C, strain NBP2, hits give low values 1.03 | locus YDR195W, strain ref2 1.01 | locus YDR297W, strain sur2, hits give low values 1 | locus YDR318W, strain mcm21, hits give low values 1.03 | locus YDR334W, strain swr1, hits give low values 1 | locus YDR335W, strain msn5, hits give low values 1.01 | locus YDR388W, hits give low values 1 | locus YDR392W, strain spt3, hits give low values 0.966 | locus YDR502C, strain sam2, hits give low values 1.01 | locus YEL003W, strain gim4, hits give low values 1.01 | locus YEL037C, strain rad23, hits give low values 0.999 | locus YEL061C, strain CIN8 (second series), hits give low values 0.999 | locus YEL061C, strain CIN8, hits give low values 1.01 | locus YER015W, strain faa2, hits give low values 0.987 | locus YER016W, strain bim1, hits give low values 0.993 | locus YER110C, hits give low values 1.03 | locus YER111C, strain swi4, hits give low values 0.999 | locus YER155C, strain BEM2 (second series), hits give low values 1.01 | locus YER155C, strain BEM2, hits give low values 1 | locus YER167W, strain BCK2, hits give low values 1.03 | locus YFR010W, strain ubp6, hits give low values 1.01 | locus YGL078C, strain dbp3, hits give low values 1.01 | locus YGL086W, strain mad1, hits give low values 1.03 | locus YGL167C, strain pmr1, hits give low values 0.986 | locus YGL173C, strain kem1, hits give low values 1 | locus YGL227W, strain vid30, hits give low values 0.988 | locus YGL240W, strain doc1, hits give low values 1 | locus YGL248W, strain PDE1, hits give low values 1.01 | locus YGL253W, strain hxk2, hits give low values 1 | locus YGR078C, strain PAC10, hits give low values 1.02 | locus YGR135W, strain pre9, hits give low values 1.02 | locus YGR229C, strain SMI1, hits give low values 1.02 | locus YGR252W, strain gcn5, hits give low values 1.06 | locus YHR013C, strain ard1, hits give low values 1.03 | locus YHR027C, strain rpn1, hits give low values 0.994 | locus YHR030C, strain SLT2, hits give low values 1.01 and 0.993 | locus YHR079C, strain IRE1 (second series), hits give low values 1.01 | locus YHR079C, strain IRE1, hits give low values 0.982 | locus YHR094C, strain hxt1, hits give low values 1.02 | locus YHR129C, strain ARP1, hits give low values 1 | locus YHR142W, strain chs7, hits give low values 1.01 | locus YHR200W, strain rpn10, hits give low values 1.02 | locus YIL066C, strain RNR3, hits give low values 1.02 | locus YIL073C, strain SPO22, hits give low values 1.1 | locus YIL125W, strain kgd1, hits give low values 1.01 | locus YIR030C, strain dcg1, hits give low values 1.02 | locus YJL092W, strain hpr5, hits give low values 0.996 | locus YJL095W, strain BCK1 (second series), hits give low values 0.992 | locus YJL095W, strain BCK1, hits give low values 1.01 and 0.973 | locus YJL115W, strain asf1, hits give low values 1 | locus YJL129C, strain trk1, hits give low values 1.02 | locus YJL134W, strain LCB3, hits give low values 1 | locus YJL154C, strain vps35, hits give low values 0.995 | locus YJL164C, strain tpk1, hits give low values 1.01 | locus YJL166W, strain qcr8, hits give low values 1.01 | locus YJL168C, strain set2, hits give low values 1 | locus YJL187C, strain SWE1 (second series), hits give low values 1.02 | locus YJL187C, strain SWE1, hits give low values 0.989 | locus YJR043C, strain POL32, hits give low values 1.03 | locus YJR066W, strain TOR1, hits give low values 0.925
